# Assay outcomes deposited in PubChem BioAssay by NMMLSC.
# CIT2 TOR yeast = modulators of CIT2-GFP expression in yeast, primary screen, S. cerevisiae, GFP fusion, multiplex flow cytometry, MLPCN library; S. cerevisiae CIT2-GFP strain, 3 h; 100 means same as DMSO wells; GFP response vs DMSO, % at 10 µM; 320,000 tested, 0.065% active;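 active = GFP response relative to DMSO above a set limit, near the screen mean plus 3 SD, cut at about 150% in these data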;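 note: ratio of well median GFP fluorescence to mean of DMSO wells on the plate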
# AGP1 TOR yeast = modulators of AGP1-GFP expression in yeast TOR pathway, primary screen, cell-based, multiplex flow cytometry, S. cerevisiae, MLPCN library | 3 h; GFP as percent of DMSO wells | GFP response vs DMSO, % at 10 µM | 320,000 tested, 0.02% active | AID 2066, 2009;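 active = GFP response relative to DMSO above a set limit, near screen average plus 3 SD, cut at about 150% in these data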;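 note: median GFP channel fluorescence of the gated AGP1 strain per well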
# MEP2-GFP yeast = modulators of MEP2-GFP levels in yeast, primary screen, S. cerevisiae, multiplex flow cytometry, MLPCN library; S. cerevisiae MEP2-GFP strain, 3 h; 100% = DMSO control level; GFP response vs DMSO, % at 10 µM; 330,000 tested, 0.51% active; AID 2016, 2009;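 active = GFP response versus DMSO above a set limit, roughly screen mean plus 3 SD, cut at about 180% in these data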;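 note: median GFP fluorescence of the barcode-gated MEP2-GFP cells per well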
# LAP4 TOR yeast = modulators of LAP4-GFP expression in yeast, primary screen, S. cerevisiae, multiplex flow cytometry, MLPCN library. GFP response vs DMSO, % at 10 µM. 320,000 tested, 0.34% active. 3 h; median GFP as percent of DMSO wells;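 active = GFP response vs DMSO above a set limit, about the screen mean plus 3 SD, cut at about 150% in these data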
# RPL19A-GFP yeast = RPL19A-GFP expression modulators in yeast, primary screen, cell-based, S. cerevisiae, multiplex flow cytometry, MLPCN. percent response vs DMSO, % at 10 µM. 330,000 tested, 0.3% active. S. cerevisiae RPL19A-GFP strain, 3 h; stronger effect = lower value;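 active = percent response vs DMSO below 50%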;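 note: median channel GFP fluorescence of the barcoded RPL19A-GFP strain; ratio of sample median GFP to plate DMSO average so 100% = DMSO; lower means less RPL19A-GFP as with rapamycin TOR inhibition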
# LAP4-GFP pick2 = LAP4-GFP expression modulators in yeast, confirmation, cell-based, second cherry pick, flow cytometry | shares compounds with LAP4 TOR yeast | S. cerevisiae LAP4-GFP strain, 3 h | GFP response vs DMSO, % at 10 µM | 590 tested, 20% active;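 active = GFP signal as percent of the solvent control above about 150%, meaning raised reporter expression, limit read from the data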;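 note: ratio of well median GFP fluorescence to plate DMSO mean so 100% = DMSO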
# MEP2 cherry2 = modulators of MEP2-GFP levels in yeast, confirmation, S. cerevisiae, flow cytometry GFP, second cherry picks. shares compounds with LAP4 TOR yeast. S. cerevisiae MEP2-GFP strain, 3 h. GFP response vs DMSO, % at 10 µM. 590 tested, 10% active. AID 2622, 2010;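 active = GFP signal above 150% of the solvent control wells, that is a rise of more than half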;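 note: median channel GFP fluorescence of all gated yeast cells per well; ratio of median GFP to plate DMSO average so 100% = DMSO level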
# RPL19A-GFP pick2 = RPL19A-GFP modulators in TOR pathway yeast, confirmation, cell-based, S. cerevisiae, flow cytometry, second cherry pick; shares compounds with LAP4 TOR yeast; S. cerevisiae RPL19A-GFP strain, 3 h; stronger effect = lower value; 100% means same as DMSO wells; GFP response vs DMSO, % at 10 µM; 590 tested, 3% active;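 active = under 65% GFP response relative to DMSO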;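 note: median GFP channel fluorescence per well over the all cells gate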
# CIT2 GFP CP2 = modulators of CIT2-GFP expression in yeast, confirmation, flow cytometry, second cherry pick, single plex | shares compounds with LAP4 TOR yeast | S. cerevisiae CIT2-GFP strain, 3 h; DMSO control wells read 100% | GFP response vs DMSO, % at 10 µM | 590 tested, 8% active;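 active = GFP response vs DMSO above about 150%, limit read from the data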;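 note: median green fluorescence per well over all gated yeast cells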
# AGP1 GFP CP2 = AGP1-GFP expression modulators, hit retest, confirmation, cell-based, flow cytometry, S. cerevisiae, cherry pick set 2 | shares compounds with LAP4 TOR yeast | S. cerevisiae AGP1-GFP strain, 3 h | percent response vs DMSO, % at 10 µM | 590 tested, under 10 active | AID 2643, 2010;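 active = over 150 percent of DMSO response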;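 note: median GFP channel fluorescence over all cells without mother daughter split; sample median GFP divided by mean DMSO control so 100% equals DMSO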
# s288c autofluor = compound autofluorescence in yeast s288c, dose response, artefact control for yeast TOR pathway GFP screen, s288c strain; 610 tested, under 10 active; fluorescence change (kMESF span) at 33 µM; shares compounds with LAP4 TOR yeast; S. cerevisiae s288c, 520 nm autofluorescence, flow cytometry, 3 h; stronger effect = higher value; zero means same as solvent-only cells;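 active = fluorescence span over the dose series, or activity score, above about 33, limit read from the data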
# Yeast autofl DR = autofluorescence of compounds in yeast s288c, dose response, artefact control for yeast TOR pathway GFP screen, primary hits, KU SAR, s288c parental; shares compounds with LAP4 TOR yeast; S. cerevisiae s288c parental, compound autofluorescence, flow cytometry, 3 h; fluorescence change (span) at 33 µM; 110 tested, under 10 active;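 active = fluorescence change span, or the activity score built from it, above 25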
# TORC1 bypass = wild-type yeast growth inhibition sparing TORC1 bypass cells, mechanism study for yeast TOR pathway GFP screen, BY4741 wild type, TORC1 bypass strain; shares compounds with LAP4 TOR yeast; S. cerevisiae BY4741 spot growth rating, 48-72 h; stronger effect = lower value; growth rating (0-3) at 30 µM; 120 tested, under 10 active; AID 504456, 2011;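 active = growth rating at most 1 for wild type yeast while the TORC1 bypass strain still grows fully, rated 3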
# * marks the source's active call; other numbers are inactive results; ? = inconclusive; / = not tested or not shown; [ ] = another dose, or the depositor's remark. Shown are actives, neighbours in structure and some others; about 0.93% of the full set was active somewhere.
SMILES,CIT2 TOR yeast,AGP1 TOR yeast,MEP2-GFP yeast,LAP4 TOR yeast,RPL19A-GFP yeast,s288c autofluor,others
Cc1ccc2nc(-c3ccc(NC(=S)NC4CC(C)(C)NC(C)(C)C4)cc3)sc2c1,71,14,129,83,55,/,LAP4-GFP pick2=125;MEP2 cherry2=108;RPL19A-GFP pick2=95;CIT2 GFP CP2=104;AGP1 GFP CP2=93
Cc1ccc(/C=c2\sc3nc(-c4cccs4)nn3c2=O)o1,125,104,149,174*,103,1.4,
CCS(=O)(=O)N1CCC(C(=O)Nc2ccc3c(c2)CCC3)CC1,154*,116,101,91,95,/,LAP4-GFP pick2=98;MEP2 cherry2=102;RPL19A-GFP pick2=100;CIT2 GFP CP2=97;AGP1 GFP CP2=100
O=C(Nc1cccc(-c2csc(Nc3ccccc3)n2)c1)c1ccccc1,90,82,98,153*,98,0.1,LAP4-GFP pick2=109;MEP2 cherry2=103;RPL19A-GFP pick2=97;CIT2 GFP CP2=92;AGP1 GFP CP2=93
Cc1cc(Cl)ccc1OCCCC(=O)N1CCCCC1,101,102,105,103,101,/,
Cc1ccc(S(=O)(=O)N2CCC(=O)N(CCOCc3ccc(F)cc3)CC2)cc1,68,75,88,119,91,/,
O=[N+]([O-])c1cc(S(=O)(=O)C(F)(F)F)ccc1Sc1nc2ccccc2s1,84,74,85,159*,87,0.51,Yeast autofl DR=0.16;TORC1 bypass=3
O=C(COc1ccccc1)NNC(=S)NC(=O)c1ccccc1,96,102,97,159*,114,2,
COc1cc(C(=O)OCC(=O)c2cc(C)n(CC3CCCO3)c2C)ccc1OCC(=O)N1CCOCC1 (stereo not given),96,98,98,111,95,/,
CCOC(=O)C1CCN(C(=O)COc2ccc3c(C)cc(=O)oc3c2)CC1,101,109,107,109,102,/,
COc1ccc(NC(=O)C2CCN(S(=O)(=O)c3ccc(OC)c(OC)c3)CC2)c(OC)c1,96,85,179*,96,85,/,
O=C(CSc1nccc(=O)[nH]1)NC1CCCCCC1,106,97,106,91,97,/,
COC(=O)[C@H](Cc1c[nH]c2ccccc12)NC(=O)Nc1ccccc1OC,99,107,109,111,101,/,
Cc1cccnc1Nc1nc(-c2ccccn2)cs1,67,63,103,104,62,2,LAP4-GFP pick2=165*;MEP2 cherry2=155*;RPL19A-GFP pick2=98;CIT2 GFP CP2=115;AGP1 GFP CP2=88
N#C/C(=C/c1ccc(N2CCCCC2)o1)c1cccc(F)c1,94,90,92,152*,102,/,LAP4-GFP pick2=108;MEP2 cherry2=105;RPL19A-GFP pick2=102;CIT2 GFP CP2=99;AGP1 GFP CP2=96
O=C(Nc1ccccc1)O/N=C/c1ccncc1,109,110,116,110,105,/,
NS(=O)(=O)c1ccc(CCNC(=O)COC(=O)c2ccc([N+](=O)[O-])o2)cc1,109,100,99,91,99,/,
O=C(NC(=S)NNC(=O)c1cnccn1)c1ccc(F)cc1,91,80,109,232*,102,0.61,Yeast autofl DR=0.49;TORC1 bypass=3
O=C(Cn1cccc1C(=O)c1ccccc1)NCc1cccc(Cl)c1,106,106,105,89,108,/,
O=C(Oc1ccnc2cc(Cl)ccc12)N1CCOCC1,104,95,108,99,101,0,LAP4-GFP pick2=100;MEP2 cherry2=98;RPL19A-GFP pick2=99;CIT2 GFP CP2=97;AGP1 GFP CP2=99
CCCn1c(C)cc(C(=O)CN2C(=O)c3ccccc3C2=O)c1C,93,96,135,100,61,/,LAP4-GFP pick2=96;MEP2 cherry2=103;RPL19A-GFP pick2=100;CIT2 GFP CP2=99;AGP1 GFP CP2=99
COc1cc(OC)cc(C(=O)N[C@H](C(=O)OCC(=O)Nc2ccc(F)c(F)c2F)C(C)C)c1,92,95,95,98,92,/,
COc1ccc(CN(C)S(=O)(=O)c2nnc(NC(=O)c3cccc(F)c3)s2)cc1OC,102,100,101,93,102,/,
COc1ccc(CN2CCCC2C(=O)Nc2ccc(OC)c(OC)c2)cc1OC (stereo not given),95,94,98,96,95,/,
Cc1ccc(C2=NOC(=O)/C2=C\c2ccc(C)o2)cc1,58,78,74,203*,88,4.3,Yeast autofl DR=1.8;TORC1 bypass=3
SMILES,CIT2 TOR yeast,AGP1 TOR yeast,MEP2-GFP yeast,LAP4 TOR yeast,RPL19A-GFP yeast,s288c autofluor,others
O=C(Oc1cccc2cccnc12)c1ccc(Br)o1,103,106,103,103,101,0.21,LAP4-GFP pick2=102;MEP2 cherry2=100;RPL19A-GFP pick2=100;CIT2 GFP CP2=102;AGP1 GFP CP2=100
Cc1cccc(NC(=O)/C(C#N)=C/c2ccc(Cl)cc2)n1,84,89,98,110,86,/,
COCCCn1c(O)c(/C=C2\N=C(C#N)C(=Nc3ccc(C)cc3)O2)sc1=S,?,?,756*[may fluoresce violet],77,41*[may fluoresce violet],/,
CCOc1ccc(N(Cc2nnc3n2CCCCC3)C(=O)Nc2cccc(C)c2)cc1,105,102,113,105,101,/,
COc1ccccc1-c1nnc(SCC(=O)N2CCOCC2)n1-c1ccccc1,103,99,100,98,95,/,
CC(C)[C@@]1(c2ccc(Cl)cc2)ON(c2ccccc2C(F)(F)F)C1=O,?,20,147,96,57,-0.1,LAP4-GFP pick2=102;MEP2 cherry2=98;RPL19A-GFP pick2=102;CIT2 GFP CP2=107;AGP1 GFP CP2=97
